This note sets out measurements from the supplement of paper PMC8007513.

This test relates to Trichoderma virens ATCC 9645. The test can be described thus: growth yield (OD600) relative to untreated control; higher = less growth inhibition. To be noted: compound concentration: 100 uM. The essentials: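 For each 96-well plate, 100 μl aliquots were prepared with Trichoderma virens ATCC 9645 spores suspended at 15,000 spores ml^−1 in potato dextrose broth. The spores had been harvested from potato dextrose agar plates after 7 days. Library compounds were present at 100 μM final, some wells also receiving a biocide at 200 ng ml^−1, and plates were grown at 30 °C with OD600 read on a BioTek EL800 at 40 h and 72 h. Reported growth, relative to the control lacking both agents, is the mean of duplicate screens.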

Each structure is given as a SMILES string. Counter-ions that a name gives are not always drawn. ± gives the standard error. Hit rate of the full screen: of about 1,300 compounds, about 75 (6%) showed an effect of 50% or more. The list comes from a sample in which strong results are over-represented; it also holds similar structures and randomly drawn compounds.

For the compound `CO[C@@]1(NC(=O)C(C(=O)O)c2ccc(O)cc2)C(=O)N2C(C(=O)O)=C(CSc3nnnn3C)CO[C@@H]21` (stereo not given in full) [Moxalactam disodium salt], the growth yield is, setting by setting: (40 h) 96.1 ± 0.16%; (72 h) 92.71 ± 0.63%.

As for `O=P(O)(O)C(O)(Cn1ccnc1)P(=O)(O)O` [Zoledronic acid hydrate], the growth yield (40 h) was found to be 108 ± 4.5% and the growth yield (72 h) came to 109 ± 1.6%.

As to `CCCc1nc(C(C)(C)O)c(C(=O)O)n1Cc1ccc(-c2ccccc2-c2nnn[nH]2)cc1` [Olmesartan], the growth yield came to 100 ± 3.2% (40 h) and 99.8 ± 2.9% (72 h).

Turning to `NC(N)=Nc1nc(CSCC/C(N)=N/S(N)(=O)=O)cs1` [Famotidine], the growth yield is, setting by setting: (40 h) 103 ± 1.9%; (72 h) 101 ± 1.3%.

For the compound `O=C(NCC(O)CO)c1c(I)c(C(=O)NCC(O)CO)c(I)c(N(CCO)C(=O)CO)c1I` (stereo not given) [Ioversol], the growth yield by setting is: (40 h) 101 ± 5.4%; (72 h) 98.1 ± 2.8%.

In the case of `CN(Cc1cc(Br)cc(Br)c1N)C1CCCCC1` [Bromhexine hydrochloride], the growth yield stood at 99 ± 1.1% (40 h) and 98.2 ± 1.9% (72 h).

As to `COC(=O)C1=C(C)NC(C)=C(C(=O)OC)C1c1ccccc1[N+](=O)[O-]` [Nifedipine], the growth yield came out at 44.2 ± 1.3% (40 h) and 53.1 ± 1.1% (72 h).

`O=C1c2cccc(O)c2C(=O)c2c(O)cccc21` [1,8-Dihydroxyanthraquinone]: the growth yield is, setting by setting: (40 h) 85.8 ± 11%; (72 h) 87.2 ± 8.7%.

On to `COC(=O)[C@H]1[C@H]2C[C@@H]3c4[nH]c5cc(OC)ccc5c4CCN3C[C@H]2C[C@@H](OC(=O)c2cc(OC)c(OC)c(OC)c2)[C@@H]1OC` [Reserpine], for which the growth yield runs as follows: (40 h) 107 ± 5.4%; (72 h) 107 ± 2.8%.

With `CN(C)CCCN1c2ccccc2Sc2ccc(C(F)(F)F)cc21` [Triflupromazine hydrochloride], the growth yield is, setting by setting: (40 h) 74.66 ± 0.32%; (72 h) 92.1 ± 2.1%.

As for `CCCCN(CCCC)CCC(O)c1cc2c(Cl)cc(Cl)cc2c2cc(C(F)(F)F)ccc12` (stereo not given) [Halofantrine hydrochloride], the growth yield is, setting by setting: (40 h) 25.6 ± 6.2%; (72 h) 95.9%.

Turning to `OCCN1C[C@H](O)[C@@H](O)[C@H](O)[C@H]1CO` [Miglitol], the growth yield (40 h) is 101 ± 3% and the growth yield (72 h) came out at 103 ± 3.1%.

For `C/C(=C(\CCOP(=O)(O)O)SC(=O)c1ccccc1)N(C=O)Cc1cnc(C)nc1N` [Benfotiamine], the growth yield stood at 99.75 ± 0.64% (40 h) and 96.38 ± 0.1% (72 h).

Compound `COc1cccc(N(C)C(=S)Oc2ccc3c(c2)CCCC3)n1` [Liranaftate] displayed a growth yield (40 h) of 0% and a growth yield (72 h) of 0%.

For `CCN1CCC[C@H]1CNC(=O)c1c(OC)ccc(Br)c1OC` [Remoxipride Hydrochloride], the growth yield is 101 ± 1.9% (40 h) and 101.8 ± 0.94% (72 h).

In the case of `CC(C)N1CCN(c2ccc(OCC3COC(Cn4cncn4)(c4ccc(Cl)cc4Cl)O3)cc2)CC1` (stereo not given) [Terconazole], the growth yield is, setting by setting: (40 h) 82.44 ± 0.16%; (72 h) 88.4 ± 1.1%.

As to `Clc1ccc(C(Cn2ccnc2)OCc2c(Cl)cccc2Cl)c(Cl)c1` (stereo not given) [Isoconazole], the growth yield runs as follows: (40 h) 2.06 ± 1.4%; (72 h) 1.68 ± 1.1%.

As for `COC(=O)CCc1ccc(OCC(O)CNC(C)C)cc1` (stereo not given) [Esmolol hydrochloride], the growth yield runs as follows: (40 h) 105 ± 4.6%; (72 h) 100 ± 1.5%.

In turn, `O=C(O)COC(=O)Cc1ccccc1Nc1c(Cl)cccc1Cl` [Aceclofenac] gave a growth yield (40 h) of 94.2 ± 2.1% and a growth yield (72 h) of 95.02 ± 0.42%.

In the case of `CC(C)(C)CC(C)(C)c1ccc(OCCOCC[N+](C)(C)Cc2ccccc2)cc1` [Benzethonium chloride], the growth yield is, setting by setting: (40 h) 1.75 ± 0.16%; (72 h) 1.78 ± 0.1%.

For `CCN1CCCC(OC(=O)C(c2ccccc2)c2ccccc2)C1` (stereo not given) [Piperidolate hydrochloride], the growth yield reads like this: (40 h) 106 ± 0.79%; (72 h) 105 ± 1.8%.

Turning to `CCCSc1ccc2[nH]c(NC(=O)OC)nc2c1` [Albendazole], the growth yield (40 h) came out at 73.2 ± 3.6% and the growth yield (72 h) came out at 84.3 ± 5.5%.

With `O=C1C(O)=C([C@H]2CC[C@H](c3ccc(Cl)cc3)CC2)C(=O)c2ccccc21` [Atovaquone], the growth yield was 95.1 ± 4.3% (40 h) and 97.4 ± 1.6% (72 h).

Consider `CC[C@]12CCCN3CCc4c(n(c5ccccc45)[C@@](O)(C(=O)OC)C1)[C@@H]32` [Vincamine], for which the growth yield (40 h) is 97.37 ± 0.16% and the growth yield (72 h) is 95.3 ± 1.4%.

In the case of `COc1ccc(C[C@@H]2c3cc(OC)c(OC)cc3CC[N@+]2(C)CCC(=O)OCCCCCOC(=O)CC[N@@+]2(C)CCc3cc(OC)c(OC)cc3[C@H]2Cc2ccc(OC)c(OC)c2)cc1OC` [Cisatracurium besylate], the growth yield is, setting by setting: (40 h) 95 ± 1.3%; (72 h) 94 ± 3.4%.

For `CC(C)(C)NC[C@@H](O)COc1cccc2c1CCCC2=O` [(+) -Levobunolol hydrochloride], the growth yield is 100.2 ± 0.16% (40 h) and 98.9 ± 0.1% (72 h).

With `Nc1ncnc2c1ncn2C1OC(COP(=O)(O)O)C(O)C1O` (stereo not given) [Adenosine 5'-monophosphate monohydrate], the growth yield was 106 ± 1.3% (40 h) and 107 ± 3.6% (72 h).

In the case of `Oc1c(Cl)cc(Cl)c(Cl)c1Cc1c(O)c(Cl)cc(Cl)c1Cl` [Hexachlorophene], the growth yield runs as follows: (40 h) 25.3 ± 2.1%; (72 h) 98.9 ± 5.8%.

With `CC(C)NC[C@H](O)COc1ccc(CC(N)=O)cc1` [(S)-(-)-Atenolol], the growth yield reads like this: (40 h) 100 ± 1.6%; (72 h) 101 ± 1.5%.

For the compound `CN(C)CCn1nnnc1SCC1=C(C(=O)O)N2C(=O)[C@@H](NC(=O)Cc3csc(N)n3)[C@H]2SC1` [Cefotiam hydrochloride], the growth yield reads like this: (40 h) 102 ± 1.4%; (72 h) 102.2 ± 0.73%.

The compound `Cc1ccc(O)c([C@H](CCN(C(C)C)C(C)C)c2ccccc2)c1` [Tolterodine tartrate] returned a growth yield (40 h) of 96.7 ± 2.7% and a growth yield (72 h) of 97.95 ± 0.42%.

Turning to `C/C(=C\C(=O)OCCCCCCCCC(=O)O)C[C@@H]1OC[C@H](C[C@@H]2O[C@H]2[C@@H](C)[C@H](C)O)[C@@H](O)[C@H]1O` [Mupirocin], the growth yield runs as follows: (40 h) 6.04 ± 2.9%; (72 h) 39.5 ± 8.5%.

As for `O=C(O)CCC(=O)Nc1ccc(S(=O)(=O)Nc2nccs2)cc1` [Succinylsulfathiazole], the growth yield turned out to be 94.7 ± 3.5% (40 h) and 93.9 ± 2.6% (72 h).

Consider `CN1[C@@H]2CC[C@H]1C[C@@H](OC(c1ccccc1)c1ccccc1)C2` [Benztropine mesylate], for which the growth yield is, setting by setting: (40 h) 105 ± 3.6%; (72 h) 102 ± 1.7%.

With `OCCOCCN1CCN(C2=Nc3ccccc3Sc3ccccc32)CC1` [Quetiapine hemifumarate], the growth yield runs as follows: (40 h) 108 ± 15%; (72 h) 106 ± 12%.
